Pf growth 48h – P. falciparum growth inhibition at 48 hours (one generation); P. falciparum luciferase growth in erythrocytes, 48 h; Potency, µM (titrated, usually from 28.7 µM), usual class: inhibitors; 310,000 compounds, 5.9% hits
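Here the parasites carry a stable luciferase gene and grow inside erythrocytes in Albumax-based RPMI medium with compound for one erythrocytic cycle. Activity is scored as loss of luminescent signal.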
Pf growth 96h – P. falciparum growth inhibition at 96 hours | AID 504834 | 320,000 compounds, 6.9% hits | P. falciparum luciferase reporter growth, 96 h | Potency, µM (top dose mostly 28.7 µM), usual class: inhibitors
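Parasite growth measured via integrated firefly luciferase reporter in P. falciparum. Infected erythrocytes at 2% hematocrit, 0.05% parasitemia final were treated 96 hours at 37 C under 5% CO2, and luminescence was read.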
LmPK inhibitor – blocks Leishmania mexicana pyruvate kinase activity | Potency, µM (series often up to 57.5 µM), most hits filed as inhibitors | Q27686 | 290,000 compounds, 0.37% hits | purified LmPK, Kinase-Glo ATP luminescence, 1 h
Target sequence (Q27686 whole entry, looked up): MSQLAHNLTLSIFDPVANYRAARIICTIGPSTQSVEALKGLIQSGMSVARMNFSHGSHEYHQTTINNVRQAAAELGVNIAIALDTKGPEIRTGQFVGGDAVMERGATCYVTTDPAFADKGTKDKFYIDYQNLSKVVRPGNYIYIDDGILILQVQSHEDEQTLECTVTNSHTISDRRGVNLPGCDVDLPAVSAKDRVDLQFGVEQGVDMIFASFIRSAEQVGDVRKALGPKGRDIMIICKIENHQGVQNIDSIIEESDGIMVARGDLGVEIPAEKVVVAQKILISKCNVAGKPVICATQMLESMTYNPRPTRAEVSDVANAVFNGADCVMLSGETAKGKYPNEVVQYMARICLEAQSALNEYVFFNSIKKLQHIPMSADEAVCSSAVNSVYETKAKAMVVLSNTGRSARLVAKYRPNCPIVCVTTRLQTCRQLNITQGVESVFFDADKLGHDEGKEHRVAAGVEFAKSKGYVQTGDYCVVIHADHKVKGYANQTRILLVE
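In 50 mM imidazole pH 7.2 with 7 mM MgCl2, LmPK (0.1 nM) turned over PEP (0.5 mM) and ADP (0.1 mM) for 1 h at room temperature. Luciferase read-out of ATP.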
Shiga toxin inh – Shiga toxin inhibition; Vero cells, Shiga toxin protein synthesis inhibition reporter; inhibition, % at 38.7 µM; 290,000 compounds, 9.2% hits; in the data active = inhibition mostly above about 28%, no sharp cut-off; inactive = mostly below about 43%
CHX counter – counter-screen hit for Shiga toxin inhibitors, cycloheximide | cell reporter, cycloheximide protein synthesis inhibition counterscreen | max response, % | 300,000 compounds, 12% hits | AID 2314; in the data active = max response mostly above about 13%, no sharp cut-off; inactive = mostly below about 14%; also: read at 38.3 µM for the half of the compounds with a filed dose
Numbers stand for hits; [ ] = another dose, or the depositor's remark. The list is not random: actives were taken first. Their share in the collection is about 22%. Unless noted, calls follow the shape of the dose curve; as a rule, active = well fitted inhibition curve with a large enough effect; inconclusive = small, poorly fitted or top-dose-only effect, or another doubt; inactive = no such curve, though single readings can be large or run the other way.

CCOc1ccc(CN2CCC(Cc3ccccc3)CC2)cc1 was read as Pf growth 48h inactive, Pf growth 96h inactive, LmPK inhibitor inactive, Shiga toxin inh inactive and CHX counter inactive.
Screening Cc1cc(NC(=O)C2CC(=O)N(c3ccccc3C)C2)no1 (centres undefined) returned Pf growth 48h inactive, Pf growth 96h 12µM, LmPK inhibitor inactive, Shiga toxin inh inactive and CHX counter inactive.
Screening COc1ccc(NC(=O)CCOc2ccccc2)cc1 returned Pf growth 48h inactive, Pf growth 96h inactive, LmPK inhibitor inactive, Shiga toxin inh 117 and CHX counter 65.
Screening Cc1ccc(CNC(=O)C23CN(Cc4ccccc4)CC2C(c2ccc([N+](=O)[O-])cc2)=NO3)cc1 (centres undefined) returned Pf growth 48h 12µM, Pf growth 96h inconclusive, LmPK inhibitor inactive, Shiga toxin inh inactive and CHX counter inactive.
Screening CCN(CC1CCCO1)C(=O)C1CCN(C2CCN(Cc3ccccc3C)CC2)CC1 (centres undefined) returned Pf growth 48h inconclusive, Pf growth 96h inconclusive, LmPK inhibitor inactive, Shiga toxin inh inactive and CHX counter inactive.
For COC(=O)c1ccc2c(c1)C(=O)/C(=C/c1ccc(C)cc1)O2 the results were Pf growth 48h inactive, Pf growth 96h inconclusive, LmPK inhibitor inactive, Shiga toxin inh inactive and CHX counter inactive.
Screening CCOc1ccc(CC(=O)Nc2c(C(N)=O)oc3ccccc23)cc1OCC returned Pf growth 48h inconclusive, Pf growth 96h 12µM, LmPK inhibitor inactive, Shiga toxin inh inactive and CHX counter inactive.
Cc1cc(C)nc(NC(=O)c2ccc(COc3ccccc3Cl)cc2)c1 was read as Pf growth 48h inactive, Pf growth 96h 9.3µM, LmPK inhibitor inactive, Shiga toxin inh inactive and CHX counter inactive.
For COc1ccc(Cc2nc(-c3ccc(Br)o3)no2)cc1OC the results were Pf growth 96h inconclusive, LmPK inhibitor inactive, Shiga toxin inh inactive and CHX counter 18.
Screening CC(C)C(=O)NC(=S)Nc1ccccc1N1CCN(C(=O)c2ccc(Cl)cc2)CC1 returned Pf growth 48h 1.5µM, Pf growth 96h inactive, LmPK inhibitor inactive, Shiga toxin inh inactive and CHX counter 32.
Screening COc1ccc(S(=O)(=O)NCc2cc(=O)n(C)c(=O)n2C)cc1F returned Pf growth 48h inactive, Pf growth 96h inactive, LmPK inhibitor inactive, Shiga toxin inh inactive and CHX counter inactive.
`O=C(CO/N=C/c1ccc(OC(F)F)cc1)NC1CCCCC1` gave Pf growth 48h inconclusive, Pf growth 96h inactive, LmPK inhibitor inactive, Shiga toxin inh inactive and CHX counter inactive.
Screening O=c1cc(-c2ccc3c(c2)OCCO3)oc2ccc(Cl)cc12 returned Pf growth 48h inactive, Pf growth 96h inactive, LmPK inhibitor inactive, Shiga toxin inh 76 and CHX counter 47.
Screening CC1CC(C)CN(C(=O)/C=C/c2ccc(S(=O)(=O)N3CCOCC3)cc2)C1 (centres undefined) returned Pf growth 48h 9.3µM and Pf growth 96h 5.2µM.
Screening COc1ccc(NC(=O)c2csc(Cc3ccc(Cl)cc3)n2)cc1 returned Pf growth 48h inactive, Pf growth 96h inactive, LmPK inhibitor inactive, Shiga toxin inh inactive and CHX counter inactive.
Screening COC(=O)c1[nH]c2ccccc2c1NC(=O)CN1CCCCCC1 returned Pf growth 96h inconclusive, LmPK inhibitor inactive, Shiga toxin inh inactive and CHX counter inactive.
Screening COc1ccccc1NC(=O)CCS(=O)(=O)c1cc2c(cc1Cl)NC(=O)CO2 returned Pf growth 48h inactive, Pf growth 96h inactive, LmPK inhibitor inactive, Shiga toxin inh inactive and CHX counter inactive.
`Cc1ccc(C)c(OCc2nnc(N)s2)c1` gave Pf growth 48h inactive, Pf growth 96h inconclusive, LmPK inhibitor inactive, Shiga toxin inh inactive and CHX counter inactive.
Screening COc1cccc(C(C(=O)NCc2ccccc2)N(C(=O)c2csnn2)C2CC2)c1 (centres undefined) returned Pf growth 48h inactive, Pf growth 96h inactive, LmPK inhibitor inactive, Shiga toxin inh inactive and CHX counter inactive.
`Cc1occc1-c1nnc(SCC(=O)NCCc2ccccc2)o1` gave Pf growth 48h inactive, Pf growth 96h inactive, LmPK inhibitor inactive, Shiga toxin inh inactive and CHX counter inactive.
Screening Nc1nc(SCC(=O)NCC2CCCO2)[nH]c(=O)c1NC(=O)c1ccc(F)c(F)c1 (centres undefined) returned Pf growth 48h inactive, Pf growth 96h 16.5µM, LmPK inhibitor inactive, Shiga toxin inh inactive and CHX counter inactive.
`CCOC(=O)N/N=C\c1ccc(OC/C=C/c2ccccc2)cc1` gave Pf growth 48h inconclusive, Pf growth 96h inconclusive, LmPK inhibitor inactive, Shiga toxin inh inactive and CHX counter inactive.
CCOc1ccc(C(=O)Cn2cnc3ccccc3c2=O)cc1 was read as Pf growth 48h inactive, Pf growth 96h inactive, LmPK inhibitor inactive, Shiga toxin inh 117 and CHX counter 57.
Screening COc1ccc(-c2csc(NCc3ccco3)n2)cc1 returned Pf growth 48h inactive, LmPK inhibitor inactive, Shiga toxin inh 72 and CHX counter 42.

Source: PubChem BioAssay
